# Reference: PubChem BioAssay (EPA / NIEHS)
# Results filed as inconclusive are left out. The source made the active and inactive calls. The calls were made as follows: active = hit-call score of the fitted dose curve at least 0.9, where 1 is the maximum; inconclusive = response in the unintended direction; inactive = score below 0.9.
# Target: human Protein Phosphatase, Mg2+/Mn2+ Dependent 1A (PPM1A), PPM1A (gene 5494) (UniProt P35813)
# Test: NVS_ENZ_hPPM1A: NovaScreen (NVS) Enzymatic Assay for human Protein Phosphatase, Mg2+/Mn2+ Dependent 1A (PPM1A) (AID 2283198)
# Method: (§1) NVS_ENZ_hPPM1A is a biochemical, single-readout assay that uses extracted gene-proteins in a cell-free assay. Measurements were taken 1 hour after chemical dosing in a 384-well plate.NVS_ENZ_hPPM1A is one of one assay component(s) measured or calculated from the NVS_ENZ_hPPM1A assay. It is designed to make measurements of enzyme activity, a form of enzyme reporter, as detected with fluorescence intensity signals by Fluorescence and electrophoretic mobility shift technology.Data from the assay component NVS_ENZ_hPPM1A was analyzed into 1 assay endpoint. This assay endpoint, NVS_ENZ_hPPM1A, was analyzed in the positive analysis fitting direction relative to DMSO as the negative control and baseline of activity. Using a type of enzyme reporter, loss-of-signal activity can be used to understand changes in the enzymatic activity as they relate to the gene PPM1A. Furthermore, this assay endpoint can be referred to as a primary readout, because this assay has produced multiple assay endpoints where this one serves a enzymatic activity function. To generalize the intended target to other relatable targets, this assay endpoint is annotated to the phosphatase intended target family, where the subfamily is serine/threonine phosphatase.
# (§2) Binding assays used specific radioligands (tritiated, iodinated) with non-radioactive competitive displacement ligands in agonist or antagonist protocols (as indicated) and various reference compounds and inhibitors to titrate specific binding to receptors and transporters. Most enzyme assays (CYPs, kinases, phosphatases, proteases, HDACs) used recombinant protein and specific substrates (fluorescence mostly, some colorimetric and radioactive) and inhibitors, followed by a biochemical separation of substrate and product. All assays for the biochemical HTS were initially run in duplicate at a single concentration (10 uM for CYP450 assays and 25 uM for all others). Assay-chemical combinations meeting a pre-defined threshold (e.g., 30% inhibition and other criteria defined below) were then run in singleton concentration-response format with maximum concentration of 20 uM for CYPs and 50 uM for all others. Each assay was run with positive and negative controls, and concurrent controls on every plate. The follow-up (secondary) screen tested active chemical-pairs in concentration series, as well as a few additional assays not tested in the primary screen, some selected negative inactives, and several cases re-run in the concentration series for confirmatory purposes.
# human Protein Phosphatase, Mg2+/Mn2+ Dependent 1A (PPM1A), PPM1A (gene 5494), sequence (P35813 whole entry, looked up): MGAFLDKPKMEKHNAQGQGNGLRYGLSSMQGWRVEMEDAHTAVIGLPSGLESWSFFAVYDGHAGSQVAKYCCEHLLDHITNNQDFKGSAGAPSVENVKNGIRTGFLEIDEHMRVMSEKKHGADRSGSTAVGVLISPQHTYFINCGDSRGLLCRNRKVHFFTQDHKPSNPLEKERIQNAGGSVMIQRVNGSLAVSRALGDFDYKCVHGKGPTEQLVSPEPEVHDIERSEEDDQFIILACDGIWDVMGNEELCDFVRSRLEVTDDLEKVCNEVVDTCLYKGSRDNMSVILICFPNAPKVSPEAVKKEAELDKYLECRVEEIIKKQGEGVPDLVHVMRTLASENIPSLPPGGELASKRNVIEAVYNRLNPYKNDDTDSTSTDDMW
row,Structure (SMILES),outcome
1,CC(C)(C)c1cc(O)c(C(C)(C)C)cc1O,inactive
2,CN[C@H]1CC[C@@H](c2ccc(Cl)c(Cl)c2)c2ccc(S(N)(=O)=O)cc21,inactive
3,Cc1cc(=O)[nH]c(=S)[nH]1,inactive
4,Oc1ccc2c(c1)OC[C@@H](N1CCC(O)(c3ccc(F)cc3)CC1)[C@H]2O,inactive
5,CCCCCCC(=O)OCC,inactive

# Target: Serine/threonine-protein phosphatase PP1-alpha catalytic subunit (Homo sapiens) (UniProt P62136)
# Test: NVS_ENZ_hPPP1CA: NovaScreen (NVS) Enzymatic Assay for human Protein Phosphatase 1 Aatalytic subunit Alpha (PPP1CA) (AID 2283200)
# Method: as §1, with “NVS_ENZ_hPPP1CA” for “NVS_ENZ_hPPM1A”, “1.33 hours” for “1 hour”, “plate.NVS_ENZ_hPPP1CA” for “plate.NVS_ENZ_hPPM1A”, “NVS_ENZ_hPPP1CA,” for “NVS_ENZ_hPPM1A,”, “PPP1CA.” for “PPM1A.”
# as §2
# Serine/threonine-protein phosphatase PP1-alpha catalytic subunit (Homo sapiens), sequence (P62136 whole entry, looked up): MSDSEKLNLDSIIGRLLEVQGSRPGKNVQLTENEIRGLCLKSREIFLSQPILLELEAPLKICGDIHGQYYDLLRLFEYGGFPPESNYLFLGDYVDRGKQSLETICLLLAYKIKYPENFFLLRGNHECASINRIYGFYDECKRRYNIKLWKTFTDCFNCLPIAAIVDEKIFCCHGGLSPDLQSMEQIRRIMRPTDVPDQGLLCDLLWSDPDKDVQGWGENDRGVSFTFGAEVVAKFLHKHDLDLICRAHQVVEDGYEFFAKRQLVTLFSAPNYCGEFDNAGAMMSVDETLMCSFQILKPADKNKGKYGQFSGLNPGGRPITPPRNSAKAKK
Structure (SMILES),outcome,AC50
CC1(C)NC(=O)NC1=O,inactive,
Nc1ccc2c(c1)C(=O)c1ccccc1C2=O,inactive,
COc1cc(-c2nc(NC(=O)c3cc4cc(C)cc(C)c4n3CC(=O)O)sc2CCC2CCCCC2)c(OC)cc1Cl,,1.42 µM (active)
CCCCN(CCCC)CCCC,inactive,

# Target: human Protein Tyrosine Phosphatase Non-receptor Type 9 (PTPN9), PTPN9 (gene 5780) (UniProt P43378)
# Test: NVS_ENZ_hPTPN9: NovaScreen (NVS) Enzymatic Assay for human Protein Tyrosine Phosphatase Non-receptor Type 9 (PTPN9) (AID 2283209)
# How it was run: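 Sf9-expressed enzyme in a cell-free assay, fluorescence read 1.33 h after dosing with mobility-shift separation of substrate and product. Tested at 25 uM in duplicate, then up to 50 uM; signal loss versus DMSO.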
# human Protein Tyrosine Phosphatase Non-receptor Type 9 (PTPN9), PTPN9 (gene 5780), sequence (P43378 whole entry, looked up): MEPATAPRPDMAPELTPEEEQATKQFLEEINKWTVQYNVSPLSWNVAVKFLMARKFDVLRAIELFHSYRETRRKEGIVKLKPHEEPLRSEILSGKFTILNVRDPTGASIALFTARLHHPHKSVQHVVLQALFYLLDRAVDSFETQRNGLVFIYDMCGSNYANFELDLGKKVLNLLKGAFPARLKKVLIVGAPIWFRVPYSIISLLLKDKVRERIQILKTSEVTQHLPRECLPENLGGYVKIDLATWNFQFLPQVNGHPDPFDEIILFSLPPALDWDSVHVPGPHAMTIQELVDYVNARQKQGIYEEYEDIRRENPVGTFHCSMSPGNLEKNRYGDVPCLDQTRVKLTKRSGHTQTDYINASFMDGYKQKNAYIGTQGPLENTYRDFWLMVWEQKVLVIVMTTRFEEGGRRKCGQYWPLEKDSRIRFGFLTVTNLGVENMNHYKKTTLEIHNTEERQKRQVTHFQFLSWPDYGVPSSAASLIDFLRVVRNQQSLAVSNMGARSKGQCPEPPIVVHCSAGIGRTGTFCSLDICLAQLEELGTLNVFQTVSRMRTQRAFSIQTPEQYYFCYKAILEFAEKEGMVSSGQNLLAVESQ
Structure (SMILES),AC50,outcome
O=[N+]([O-])C(CO)(CO)CO,38.4 µM (active),
Cc1ccc2ncccc2c1,,inactive
CCCCCCCCCCC,,inactive
Oc1ccc2ccccc2c1N=Nc1ccccc1,25 µM (active),
O=C(O)CCCCC(=O)O,,inactive

# Target: human Protein Tyrosine Phosphatase Non-receptor Type 6 (PTPN6), PTPN6 (gene 5777) (UniProt P29350)
# Test: NVS_ENZ_hPTPN6: NovaScreen (NVS) Enzymatic Assay for human Protein Tyrosine Phosphatase Non-receptor Type 6 (PTPN6) (AID 2283210)
# How it was run: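 Cell-free assay with recombinant PTPN6 expressed in SF9 cells, fluorescent substrate, product separated from substrate by electrophoretic mobility shift; read 1.33 hours after dosing. Primary screen in duplicate at 25 uM, actives retested in concentration series; DMSO baseline.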
# human Protein Tyrosine Phosphatase Non-receptor Type 6 (PTPN6), PTPN6 (gene 5777), sequence (P29350 whole entry, looked up): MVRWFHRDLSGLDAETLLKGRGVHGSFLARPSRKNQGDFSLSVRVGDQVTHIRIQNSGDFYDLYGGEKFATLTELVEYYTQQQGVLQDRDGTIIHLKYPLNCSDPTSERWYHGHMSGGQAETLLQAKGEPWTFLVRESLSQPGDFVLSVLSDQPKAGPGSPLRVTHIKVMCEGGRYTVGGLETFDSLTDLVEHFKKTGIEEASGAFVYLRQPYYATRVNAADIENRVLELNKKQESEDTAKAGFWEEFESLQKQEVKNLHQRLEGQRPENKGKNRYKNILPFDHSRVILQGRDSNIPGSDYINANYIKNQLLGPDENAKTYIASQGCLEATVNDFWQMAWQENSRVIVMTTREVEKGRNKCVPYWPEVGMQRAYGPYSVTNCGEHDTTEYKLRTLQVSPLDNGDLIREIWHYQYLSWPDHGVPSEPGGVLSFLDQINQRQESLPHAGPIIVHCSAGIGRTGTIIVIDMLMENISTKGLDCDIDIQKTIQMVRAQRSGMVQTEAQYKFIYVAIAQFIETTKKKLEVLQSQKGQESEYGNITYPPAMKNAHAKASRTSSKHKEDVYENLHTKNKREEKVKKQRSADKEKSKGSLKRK
row,Structure (SMILES),outcome
1,COc1ccc(C)cc1N,inactive
2,O=[N+]([O-])C(CO)(CO)CO,inactive
3,Cc1ccc2ncccc2c1,inactive
4,C[C@]12C=CC(=O)C=C1CC[C@@H]1[C@@H]2C(=O)C[C@@]2(C)[C@H]1CC[C@]2(O)C(=O)CO,inactive
5,Oc1ccc2ccccc2c1N=Nc1ccccc1,inactive

# Target: human Rho Associated Coiled-coil Containing Protein Kinase 1 (ROCK1), ROCK1 (gene 6093) (UniProt Q13464)
# Test: NVS_ENZ_hROCK1: NovaScreen (NVS) Enzymatic Assay for human Rho Associated Coiled-coil Containing Protein Kinase 1 (ROCK1) (AID 2283214)
# How it was run: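 Cell-free recombinant human ROCK1 activity assay; fluorescent substrate and product separated by electrophoretic mobility shift, read 1 h after dosing. Screened in duplicate at 25 uM; loss of signal versus DMSO baseline scored as inhibition.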
# human Rho Associated Coiled-coil Containing Protein Kinase 1 (ROCK1), ROCK1 (gene 6093), sequence (Q13464 whole entry, looked up): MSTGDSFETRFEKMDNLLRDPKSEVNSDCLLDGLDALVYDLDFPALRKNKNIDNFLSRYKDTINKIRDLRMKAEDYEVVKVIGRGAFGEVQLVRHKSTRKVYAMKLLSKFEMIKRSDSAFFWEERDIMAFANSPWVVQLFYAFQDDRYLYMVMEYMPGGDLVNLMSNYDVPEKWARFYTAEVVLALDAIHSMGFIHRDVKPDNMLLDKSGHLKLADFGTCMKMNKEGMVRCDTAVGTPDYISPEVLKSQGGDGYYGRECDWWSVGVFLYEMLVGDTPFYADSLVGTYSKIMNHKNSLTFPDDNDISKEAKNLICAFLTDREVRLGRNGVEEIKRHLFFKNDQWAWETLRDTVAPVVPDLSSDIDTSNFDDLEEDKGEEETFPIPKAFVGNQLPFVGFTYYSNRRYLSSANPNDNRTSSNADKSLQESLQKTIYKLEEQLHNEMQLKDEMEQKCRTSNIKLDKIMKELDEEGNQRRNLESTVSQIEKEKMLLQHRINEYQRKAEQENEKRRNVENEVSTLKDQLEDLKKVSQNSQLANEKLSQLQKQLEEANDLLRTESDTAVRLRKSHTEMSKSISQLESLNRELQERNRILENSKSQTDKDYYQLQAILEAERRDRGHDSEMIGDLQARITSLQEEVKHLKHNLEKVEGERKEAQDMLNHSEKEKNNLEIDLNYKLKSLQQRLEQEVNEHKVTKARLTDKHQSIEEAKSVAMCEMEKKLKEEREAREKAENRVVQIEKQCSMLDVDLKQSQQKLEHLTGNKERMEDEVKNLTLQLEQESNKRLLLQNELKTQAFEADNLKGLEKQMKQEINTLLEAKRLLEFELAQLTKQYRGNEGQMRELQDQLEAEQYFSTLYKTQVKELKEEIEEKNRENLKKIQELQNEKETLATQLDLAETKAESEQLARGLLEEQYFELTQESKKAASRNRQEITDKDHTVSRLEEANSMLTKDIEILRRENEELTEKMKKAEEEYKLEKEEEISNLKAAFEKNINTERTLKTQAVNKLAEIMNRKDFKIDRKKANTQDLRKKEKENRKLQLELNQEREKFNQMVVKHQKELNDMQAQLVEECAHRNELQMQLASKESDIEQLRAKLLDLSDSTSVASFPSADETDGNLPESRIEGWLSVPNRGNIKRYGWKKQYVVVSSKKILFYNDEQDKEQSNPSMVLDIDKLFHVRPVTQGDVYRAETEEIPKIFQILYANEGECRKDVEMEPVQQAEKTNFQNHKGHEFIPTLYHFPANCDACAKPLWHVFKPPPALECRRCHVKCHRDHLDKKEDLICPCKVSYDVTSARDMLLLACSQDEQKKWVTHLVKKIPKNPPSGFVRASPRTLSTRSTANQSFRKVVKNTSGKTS
row,Structure (SMILES),outcome
1,Cc1cccc([N+](=O)[O-])c1C,inactive
2,CCCCCCCCCCCCCCCCCC(=O)O,inactive
3,Cc1nc(C)nc(N2C[C@@H](C)N(c3ccnc([C@@H](C)O)n3)[C@@H](C)C2)n1,inactive
4,Cc1ccc(C)c(O)c1C,inactive
5,CC(=O)OCCOCCOCCOC(C)=O,inactive
